Source: PubChem BioAssay
Only some compounds are listed: those with a hit (about 7.4% of all), similar ones and a draw of the others.
NPC1 promoter act = qHTS Assay for NPC1 Promoter Activators | Huh7 NPC1 promoter luciferase reporter, 24 h | Potency, µM (highest dose often 9.22 µM), for the others: at the highest dose activation, usual class: activators | hit rate 2.4% among 320,000 | AID 485313, 2010; also: % of control where 0% means no effect; nearly all actives have a fitted effect of over 60% in size
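Compounds in DMSO were transferred onto Huh7 NPC1-luciferase reporter cells pre-incubated 2 h; after 24 h at 37 °C, Amplite reagent was dispensed and luminescence recorded 10 min later.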
Rab9 prom act = qHTS Assay for Rab9 Promoter Activators. Potency, µM (titrated, usually from 9.22 µM), for the others: at the highest dose activation, negative = inhibition, most hits filed as activators. hit rate 2.8% among 320,000. Huh7 Rab9 promoter-luciferase reporter, luminescence, 24 h; also: % of control where 0% means no effect; nearly all actives have a fitted effect of over 60% in size
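Using Huh7 cells stably transfected with Rab9 promoter–luciferase, compounds were incubated 24 h at 37 °C, 5% CO2; luciferase luminescence was read 10 min after reagent addition.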
p53 reactivation = qHTS assay for re-activators of p53 using a Luc reporter | hit rate 0.063% among 320,000 | Potency, µM (doses to about 92.2 µM), inactives show at the highest dose activity change, positive = activation, most hits filed as activators | H1299 p53-A138V BP100-luciferase reporter, luminescence, 24 h | AID 504706, 2011; also: % of control where 0% means no effect; nearly all actives have a fitted effect of over 45% in size
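p53-null H1299 cells stably carrying temperature-sensitive p53-A138V and a BP100-luciferase reporter were pinned with compounds (4-point, 1:5 series) and held 24 hrs at 37 deg C. Luminescence was read 10 min after detection reagent.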
ELG1 genotoxic = qHTS screen for small molecules that induce genotoxicity in human embryonic kidney (HEK293T) cells expressing luciferase-tagged ELG1; AID 504466, 2011; hit rate 1.3% among 330,000; Potency, µM (top dose mostly 46 µM), for inactives: top-dose activity change, positive = activation, most hits filed as activators; HEK293T ELG1-luciferase reporter, luminescence, 16 h; also: % of control where 0% means no effect; nearly all actives have a fitted effect of over 60% in size
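16 hr compound incubation (37 °C, 5% CO2) of HEK293T cells carrying luciferase-tagged ELG1; luciferase then measured by ONE-Glo luminescence after 30 min at RT.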
SMN2 splice up = qHTS Assay for Enhancers of SMN2 Splice Variant Expression. Potency, µM (top dose mostly 46.1 µM), without a hit: at the top dose activity change, positive = activation, usual class: activators. hit rate 2.8% among 210,000. HEK293 SMN2-luciferase splicing reporter, luminescence, 30-36 h. AID 1458, 2008; also: % of control where 0% means no effect; nearly all actives have a fitted effect of over 55% in size
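HEK293 cells carry an SMN2 […]–luciferase reporter in which exon 7 inclusion puts luciferase in frame. Cells were plated 10-12 h before compound addition, then incubated 30-36 h at 37C. ONE-Glo luminescence was read; sodium butyrate at 4.5 mM final served as control.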
FLuc modulator = qHTS profiling assay for firefly luciferase inhibitor/activator using purifed enzyme and Km concentrations of substrates (counterscreen for miR-21 project); Luciferin 4-monooxygenase (Photinus pyralis), P08659; purified FLuc, Km substrates, luminescence inhibition; hit rate 6.9% among 360,000; Potency, µM (top dose mostly 57.5 µM), for inactives: at the highest dose activity change, negative = inhibition, actives largely listed as inhibitors;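 also: plate controls were vehicle for no effect and reference inhibitor for full effect; nearly all actives have a fitted effect of over 55% in size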
Target sequence (P08659 whole entry, looked up): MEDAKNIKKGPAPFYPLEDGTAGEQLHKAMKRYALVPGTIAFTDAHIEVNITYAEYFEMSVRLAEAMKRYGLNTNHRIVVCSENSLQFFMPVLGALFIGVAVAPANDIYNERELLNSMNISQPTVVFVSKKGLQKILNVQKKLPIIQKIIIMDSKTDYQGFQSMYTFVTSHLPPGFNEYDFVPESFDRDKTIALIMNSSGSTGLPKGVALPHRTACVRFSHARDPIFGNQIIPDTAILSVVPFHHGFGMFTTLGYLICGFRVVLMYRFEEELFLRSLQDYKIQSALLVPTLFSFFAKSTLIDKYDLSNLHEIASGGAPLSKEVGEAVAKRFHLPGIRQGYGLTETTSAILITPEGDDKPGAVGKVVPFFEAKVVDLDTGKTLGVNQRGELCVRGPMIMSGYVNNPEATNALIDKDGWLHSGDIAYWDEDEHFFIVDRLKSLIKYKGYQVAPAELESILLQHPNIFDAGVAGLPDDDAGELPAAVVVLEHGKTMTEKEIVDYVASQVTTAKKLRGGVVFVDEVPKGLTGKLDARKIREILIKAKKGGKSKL
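Purified P. pyralis luciferase (10nM final) with 10uM D-luciferin and 10uM ATP (Km levels) in 50mM Tris acetate pH 7.5, 10mM Mg acetate, 0.01% Tween-20, 0.05% BSA; qHTS 6-point titration, ~60 µM downward; luminescence read.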
The depositor's hits bear a star; u = inconclusive; x = no result given; [ ] = remark or other dose. Calls follow the shape of the dose curve; as a rule, active = well fitted curve in the direction sought with a large enough effect; inconclusive = small, poorly fitted or top-dose-only effect, or another doubt; inactive = no such curve, though single readings can be large; an effect the other way counts as inactive or inconclusive. Potency is read from the fitted curve at half-maximal effect.

SMILES	NPC1 promoter act	Rab9 prom act	p53 reactivation	ELG1 genotoxic	SMN2 splice up	FLuc modulator
C=CC1=C2C=C(C3CC3)N(Cc3ccco3)C=C2C(=O)C(C)(OC(=O)c2ccco2)C1=O (centres undefined)	x	x	x	x	0%[9.22 µM]	x
Cc1ccc(S(=O)(=O)Nc2cccc(-c3ccc(N4CCCCCC4)nn3)c2)cc1	u	u	u	u	x	5.4µM*
Cc1nc2ccc(NC(=O)c3cccnc3)cc2s1	-3%	16%	1%	8%	10%	-7%
CCn1c2ccccc2c2cc(NC(=O)COC(=O)c3ccc(NC(=O)CC#N)cc3)ccc21	-2%	-1%	1%	23µM*	x	14%
CC(=O)Nc1cccc(N(C)S(C)(=O)=O)c1	-1%	-4%	5%	0%	8%	-3%
CC(=O)c1ccc(NC(=O)CCc2c(C)nn(-c3ccc(N4CCOCC4)nn3)c2C)cc1	u	u	20%	1%[9.26 µM]	x	17µM*
CCOc1ccc(/C=C2\CCC(C3CCCC3)C2=O)cc1OC (centres undefined)	19%	10%	12%	12%	x	u
Clc1ccc(-c2cc(CN3CCOCC3)no2)cc1	1.6µM*	0.89µM*	20%	u	x	12µM*
O=C(CSc1ccc2nnc(CCNC(=O)c3ccccc3)n2n1)Nc1ccccc1	-3%	1%	3%	2%	-17%	-2%
O=C(Nc1ccccc1N1CCOCC1)c1ccc(N2CCOCC2)c([N+](=O)[O-])c1	-3%	-1%	0%	-13%	21%	u
O=C(/C=C/c1ccccc1)Nc1cccc(S(=O)(=O)Nc2ccccc2F)c1	-2%	-3%	17%	-3%	12%	6.7µM*
O=C(O)COc1ccc(/C=N/Nc2nc(Nc3ccccc3)nc(N3CCCCC3)n2)cc1	-4%	0%	1%	-2%	11%	0.67µM*
Nc1ncnc2nc(SCc3ccc(Cl)cc3Cl)[nH]c12	-1%	1%	2%	3%	-31%	21µM*
COc1ccc(CC(=O)N/N=C/C=C/c2ccc3c(c2)OCO3)cc1OC	1%	0%	-3%	3%	x	-6%
COc1ccc(/C=N/NC(=O)c2ccc(COc3cccc4cccnc34)cc2)cc1O	1%	-7%	-2%	-6%	x	13µM*
CCOC(=O)Cn1nnc(-c2ccc(SC)cc2)n1	-2%	-3%	-11%	3%	5%	12µM*
COc1ccc(NC(=O)c2cn(CC(C)C)c(=O)c3cc(OC)c(OC)cc23)cc1Cl	x	x	x	x	0%	-5%
CC(=O)Nc1ccc(-c2cc3ccccc3o2)cc1	2.2µM*	3.2µM*	u	u	11µM*	3µM*
COc1ccc(/C=C/C(=O)N2CCCc3ccccc32)cc1	9%	4%	u	10%	x	u
O=C(NC(=S)Nc1ccccc1Cl)c1ccco1	u	u	u	4%	x	9.5µM*
O=C(CNC(=O)c1cccs1)OCC(=O)c1ccc(Cl)cc1	-3%	-5%	-2%	0%	x	-7%
COc1ccc(C(=O)NC(=S)NC(C)C)cc1Br	0%	5%	7%	2%	12%	u
COCC(=O)N1CCC2(CCCN(Cc3ccccc3OC)C2)CC1	x	x	x	x	5%	x
Cc1ccc(S(=O)(=O)N2CCOC2CNC(=O)C(=O)NCc2ccc(Cl)cc2)cc1 (centres undefined)	-3%	1%	-13%	-18%	x	1%
COc1ccc2nc(C)cc(N/N=C/c3ccc(F)cc3)c2c1	-39%	-12%	x	-17%	x	17µM*
SMILES	NPC1 promoter act	Rab9 prom act	p53 reactivation	ELG1 genotoxic	SMN2 splice up	FLuc modulator
COCCCNC(=O)CCC(=O)Nc1ccc2nc(N3CCOCC3)cc(C)c2c1	2%	u	2%	7%	u	u
O=C(NCCc1ccccc1)Nc1ccc2c(c1)OCO2	2.5µM*	1.4µM*	2%	u	14µM*	11µM*
O=C(NCc1ccccc1)C(c1c(F)cccc1Cl)N(C(=O)c1csnn1)C1CC1 (centres undefined)	0%	-2%	-8%	-1%	x	1%
Cc1cccc(NC(=S)NC(=O)c2ccc(Br)o2)c1C	7%	1%	11%	8%	5%	u
O=C(Cc1ccccc1)NNC(=O)Nc1ccccc1	-2%	2%	3%	-2%	x	17µM*
O=S(=O)(Nc1ccc2c(c1)OCCO2)c1ccc(F)c(F)c1	1%	2%	4%	-1%	x	0%
CCN1c2ccccc2-c2nc(SCC(=O)Nc3cccc(C(F)(F)F)c3)ncc2S1(=O)=O	x	x	x	x	x	-2%
CCCNC(=O)c1cc(Cl)c(NC(=O)C2=CSCCO2)cc1OC	u	u	8%	17%	x	19µM*
Cc1ccc(-c2csc(-c3c[nH]c4ccccc34)n2)c(C)c1	u	6%	u	2%	21%	u
COc1cc(Cl)ccc1OCc1cc(C(=O)N[C@H]2CCCCNC2=O)no1	u	u	25%	14%	x	3.4µM*
O=C(c1cccc(F)c1)N1CCC2(CCN(Cc3cc(C(F)(F)F)cc(C(F)(F)F)c3)CC2)CC1	x	x	x	x	-16%	x
Nc1nnc(CC(=O)N/N=C/c2cccc(OCCOc3ccccc3)c2)s1	u	3.2µM*	-3%	0%	10µM*	4%
COc1ccc(NC(=O)Nc2ccccc2C(N)=O)cc1	-6%	1%	0%	7%	10%	5.4µM*
CC(C)c1ccc(C2(C)NC(=O)N(CC(=O)N3CCN(C(=O)c4cccs4)CC3)C2=O)cc1 (centres undefined)	-2%	-3%	3%	-2%	x	x
Cc1nc2ccn(Cc3cccnc3)c(=O)c2cc1C(=O)NCc1ccccc1	x	x	x	x	x	-1%
Cc1cc(=O)n2[nH]c(-c3ccc(F)cc3)nc2n1	19%	3%	18%	u	11%	12µM*
COc1cccc(-c2nnc(-c3ccco3)o2)c1	2.5µM*	2.5µM*	40µM*	u	11µM*	9.5µM*
